RTF Ca sens inh = cardiac RTF calcium sensitivity inhibitors, primary screen, biochemical, IANBD-TnC fluorescence, EC70 calcium; Troponin I, cardiac muscle (Homo sapiens) + Troponin T, cardiac muscle (Homo sapiens) + …; IANBD-labeled cardiac RTF, Ca2+ fluorescence; inhibition, % at 7.15 µM; hit rate 0.12% among 340,000; AID 493244, 2011;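 active = inhibition above the mean inhibition of all tested compounds plus 3 SD, cut at about 17% in these data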;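 also: assay run at fixed EC70 calcium of 1.6 mM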
Keap1-Nrf2 PPI = Keap1-Nrf2 protein-protein interaction inhibitors, primary screen, biochemical, fluorescence polarization, single point; Kelch-like ECH-associated protein 1 (Homo sapiens), Q14145; Keap1 Kelch-Nrf2 peptide fluorescence polarization, 1536-well; inhibition, % at 9.4 µM; hit rate 0.15% among 340,000; in the data active = inhibition above about 12%;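 also: human Keap1 Kelch domain with fluorescein labeled Nrf2 9mer peptide probe; 0% = neutral control wells and 100% = peptide positive control; higher means more block of Keap1 binding to Nrf2 peptide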
Target sequence (Q14145 whole entry, looked up, the tested form may be a part): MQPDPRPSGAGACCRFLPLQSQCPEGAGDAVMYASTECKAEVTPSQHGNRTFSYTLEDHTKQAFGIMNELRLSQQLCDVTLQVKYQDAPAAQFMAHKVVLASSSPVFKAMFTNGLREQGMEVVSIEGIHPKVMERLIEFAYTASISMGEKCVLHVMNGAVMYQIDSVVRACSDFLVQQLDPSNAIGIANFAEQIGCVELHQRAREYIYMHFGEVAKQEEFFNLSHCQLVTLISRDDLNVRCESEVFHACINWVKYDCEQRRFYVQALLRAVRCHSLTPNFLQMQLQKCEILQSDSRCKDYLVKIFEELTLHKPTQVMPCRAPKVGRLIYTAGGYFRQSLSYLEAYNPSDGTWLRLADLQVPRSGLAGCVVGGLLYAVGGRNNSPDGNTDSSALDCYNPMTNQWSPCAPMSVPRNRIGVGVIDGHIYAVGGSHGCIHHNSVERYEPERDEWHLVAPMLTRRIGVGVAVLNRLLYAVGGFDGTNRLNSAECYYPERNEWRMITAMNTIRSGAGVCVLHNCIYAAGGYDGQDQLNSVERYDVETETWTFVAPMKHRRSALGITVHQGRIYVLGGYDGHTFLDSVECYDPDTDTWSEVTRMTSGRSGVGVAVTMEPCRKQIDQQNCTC
RTF Ca sens act = cardiac RTF calcium sensitivity activators, primary screen, biochemical, IANBD-TnC fluorescence, EC20 calcium; activation, % at 7.2 µM; hit rate 0.24% among 340,000; IANBD-labeled TnC RTF fluorescence at EC20 calcium; 0% EC20 calcium, 100% full calcium;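 active = activation above the mean over all tested compounds plus 3 SD, cut at about 30% in these data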;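 also: rise in fluorescence read as greater calcium sensitivity of cardiac thin filaments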
C-LANA FP = inhibitors of KSHV C-LANA binding to DNA, primary screen, biochemical, fluorescence polarization, FAM-LBS DNA, MBP-C-LANA, single point | Kaposi's sarcoma herpesvirus LANA C-terminal domain (residues 932-1162) DNA binding | inhibition, % at 9 µM | hit rate 0.078% among 340,000 | AID 504423, 2011;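 active = highest replicate inhibition at or above 60% at 9 µM, even if other replicates fall short; inactive = all replicates below 60% inhibition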;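 also: 0% = neutral control wells and 100% = 4 µM acridine orange control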
Keap1 TSA = Keap1 Kelch domain binders by thermal stabilisation, dose response, biophysical, thermal shift, RT-PCR instrument, cherry-pick. delta Tm; stronger effect = higher value. max delta Tm, degrees C. AID 651823, 2012. hit rate 8% among 400. shares compounds with Keap1-Nrf2 PPI; in the data active = max delta Tm above about 0.48 degrees C
Dye-only ctr = Sypro Orange dye melt without protein, dose response, artefact control for Keap1-Nrf2 interaction inhibitor project, biochemical, thermal shift counterscreen, cherry-pick. shares compounds with Keap1-Nrf2 PPI. delta Tm, degrees C (no concentration beside the values). Sypro Orange dye-only thermal melt, no protein, delta Tm; top dose 26 µM. 140 tested, under 10 active;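 active = at highest dose tested, delta Tm positive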
Active calls of the source: *; / = no result given. The list is not random: actives were taken first. Their share in the collection is about 0.5%.

SMILES	RTF Ca sens inh	Keap1-Nrf2 PPI	RTF Ca sens act	C-LANA FP	Keap1 TSA	others
CC(=O)c1ccc2c(c1)C1C=CCC1C(c1ccncc1)N2 (stereo unspecified)	-6	-6	1	3	/
CCCCOc1ccc(/C=C/C(=O)OCC(=O)NC(=O)NCC(C)C)cc1OCC	3	2	1	1	/
O=c1[nH]c2cc(C(F)(F)F)ccc2n1-c1cc(C(F)(F)F)ccc1O	4	15*	16	-4	0.03
CCN(CC)CCN1C(=O)c2cccc3cc(N)cc(c23)C1=O	-49	14*	24	60	-0.08
CCOC(=O)CCSc1nc(-c2ccc3c(c2)OCO3)cc(C(F)(F)F)c1C#N	10	-3	-1	-1	/
O=C(NNS(=O)(=O)c1ccc(F)cc1)c1ccc(O)cc1	-6	43*	1	23	-0.17
CC(C)Cn1c(N)c(C(=O)CSc2nnc(-c3ccco3)n2C)c(=O)n(C)c1=O	-16	68*	13	/	0.03
NS(=O)(=O)c1ccc(N=Nc2c[nH]c(=O)c(O)c2)cc1	-37	34*	58*	68*	0.54*	Dye-only ctr=-26
COc1cc(/C=C/C(=O)OCC(=O)c2ccc3c(c2)NC(=O)CO3)ccc1OC(F)F	0	21*	-2	11	-0.12	Dye-only ctr=-26
COc1cccc(CN(C)CCCn2ccc(NC(=O)OCc3ccccc3)nc2=O)c1	-7	-6	0	0	/
COc1cccc(C2=CC(c3cccs3)n3nnnc3N2)c1 (stereo unspecified)	-24	15*	6	32	-0.13
Cn1c(N)c(C(=O)COC(=O)c2ccc([N+](=O)[O-])o2)c(=O)n(C)c1=O	-4	3	-3	1	/
Cc1ccc(S(=O)(=O)N2CCCCC2)cc1NC(=O)c1ccccc1Cl	-23	31*	7	23	-0.18
O=[N+]([O-])c1cnc(Sc2ccncn2)s1	-3	-1	4	1	/
O=C1c2cccc3c(N4CCCCC4)ccc(c23)C(=O)N1c1cccc(O)c1	-120	27*	59*	53	-0.08	Dye-only ctr=-27
O=S(=O)(c1ccc(Br)cc1Cl)N1CCN(CCO)CC1	-3	-5	-1	0	/
CCOc1ccc(C(=O)COC(=O)c2nn(CC)c(=O)c3ccccc23)cc1	-1	21*	-1	11	-0.09
O=C1NC(c2cc(Cl)cc([N+](=O)[O-])c2O)Nc2ccccc21 (stereo unspecified)	-16	49*	1	1	0.25
CC(=O)C1C(c2ccc(F)cc2)c2c(noc2C)CC1(C)O (stereo unspecified)	/	50*	/	26	-0.15
COC(=O)C1=COC(C)C2CN3CCc4c([nH]c5ccccc45)C3CC12 (stereo unspecified)	-33	15*	35*	45	0.01
CCN1C(=O)/C(=C\N2CCN(C(=O)c3ccco3)CC2)SC1=S	-2	6	7	5	/
CCCCCSc1nnc2c(n1)OC(C)N(C(C)=O)c1ccccc1-2 (stereo unspecified)	-6	13*	4	0	-0.03
COc1cccc(C(C)NC(=O)Nc2ccccc2Cl)c1 (stereo unspecified)	2	0	4	1	/
O=C(COC(=O)c1cccs1)Nc1cccc(S(=O)(=O)NC2=NCCCCC2)c1	-8	0	-1	0	/
CCOc1ccc(S(=O)(=O)Nc2cccc(C(=O)NCCCn3ccnc3)c2)cc1	-12	27*	-2	12	0.01
COc1ccc(C(=O)/C=C2\Sc3ccccc3N2C)cc1	/	-7	/	-1	/

Screens: PubChem, several laboratories
